DT40 TDP1 no CPT – qHTS for Inhibitors of human tyrosyl-DNA phosphodiesterase 1 (TDP1): qHTS in cells in absence of CPT. 420,000 compounds, 15% hits. AID 686978, 2013. Potency, µM (doses to about 46.2 µM), inactives show top-dose activity change, negative = growth inhibition, hits mostly inhibitors. DT40 Tdp1-/- hTDP1 cells, no CPT, ATP luminescence, 48 h; note: potency is the fitted concentration of half-maximal effect; nearly all actives have a fitted effect of over 55% in size
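Growth kinetics read by CellTiter-Glo luminescence after ≥48 hr at 37 °C. Cells: DT40 Tdp1-/- stably carrying human TDP1, 400 per well, compound exposure in the absence of CPT (DMSO vehicle).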
TDP1 block – qHTS Assay for Inhibitors of Tyrosyl-DNA Phosphodiesterase (TDP1) | Tyrosyl-DNA phosphodiesterase 1 (Homo sapiens), Q9NUW8 | recombinant TDP1, AlphaScreen DNA substrate cleavage | Potency, µM (titrated, usually from 130 µM), for the others: top-dose activity change, negative = inhibition, actives largely listed as inhibitors | 350,000 compounds, 0.28% hits | AID 485290, 2010; note: potency is the fitted concentration of half-maximal effect; nearly all actives have a fitted effect of over 40% in size
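Compounds were preincubated with Tdp1 (1 nM final) for 15 min at room temperature before substrate (15 nM final) started a 5 min reaction; beads (10 ug/ml final) were then added for 10 min before AlphaScreen detection.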
IL-1B inflam inh – qHTS for Inhibitors of Inflammasome Signaling: IL-1-beta AlphaLISA Primary Screen | THP-1 LPS/ATP IL-1B secretion, AlphaLISA, 16 h; hits give low values | activity change, % at 57.5 µM | 360,000 compounds, 4.7% hits; in the data active = activity change below about -50%; inconclusive = mostly about -30% to -49%
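THP-1 cells pretreated 1 hr with compounds (up to 57.5 uM final), then stimulated with LPS (250 ng/mL final) plus ATP (1.25 mM final); secreted IL-1B measured by AlphaLISA after 16 hr, decreased signal indicating inhibition.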
Six1-Eya2 blk – qHTS Assay for Inhibitors of the Six1/Eya2 Interaction | AlphaScreen GST-Six1/His-Eya2 binding, biochemical; hits give low values | Homeobox protein SIX1 (Homo sapiens) + Protein phosphatase EYA2 (Homo sapiens), … | activity change, % (test concentration not listed) | 360,000 compounds, 0.56% hits; in the data active = activity change below about -65%; inconclusive = mostly about -30% to -63%
Target sequence (O00167 whole entry, looked up): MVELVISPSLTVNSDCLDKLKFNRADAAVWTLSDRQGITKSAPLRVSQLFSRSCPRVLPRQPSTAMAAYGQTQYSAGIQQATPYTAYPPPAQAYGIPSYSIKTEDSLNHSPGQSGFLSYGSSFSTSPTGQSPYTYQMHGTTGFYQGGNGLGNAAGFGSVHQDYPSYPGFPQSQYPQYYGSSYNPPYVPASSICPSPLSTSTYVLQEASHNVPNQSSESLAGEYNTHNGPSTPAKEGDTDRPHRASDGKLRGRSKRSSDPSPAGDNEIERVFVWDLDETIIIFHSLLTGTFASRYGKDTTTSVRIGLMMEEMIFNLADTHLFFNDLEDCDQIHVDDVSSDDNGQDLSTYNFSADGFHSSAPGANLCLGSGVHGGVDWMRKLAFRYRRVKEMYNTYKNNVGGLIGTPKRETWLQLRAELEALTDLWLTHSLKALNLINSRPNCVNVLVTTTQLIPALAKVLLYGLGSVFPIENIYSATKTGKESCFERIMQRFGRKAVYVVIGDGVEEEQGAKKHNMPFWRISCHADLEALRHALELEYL
Target sequence (Q15475 whole entry, looked up): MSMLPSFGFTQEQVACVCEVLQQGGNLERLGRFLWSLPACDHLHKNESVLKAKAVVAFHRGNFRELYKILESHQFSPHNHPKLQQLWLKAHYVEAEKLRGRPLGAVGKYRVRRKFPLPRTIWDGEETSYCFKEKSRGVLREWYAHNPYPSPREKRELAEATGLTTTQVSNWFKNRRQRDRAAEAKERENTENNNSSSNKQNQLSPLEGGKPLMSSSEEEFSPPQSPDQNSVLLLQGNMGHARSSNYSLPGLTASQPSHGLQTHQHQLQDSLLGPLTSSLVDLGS
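GST-Six1 + His-Eya2 (5X stock: 250/500 nM); Tris pH 8.0, 300 mM NaCl, 0.05% BSA, 0.02% Tween 20; GSH donor/Ni acceptor beads; 1 h 37 °C dark; AlphaScreen readout.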
DT40 TDP1 CPT – qHTS for Inhibitors of human tyrosyl-DNA phosphodiesterase 1 (TDP1): qHTS in cells in presence of CPT. chicken DT40 Tdp1-/-;hTDP1 cells + 20 nM CPT, ATP luminescence, 48 h. 420,000 compounds, 12% hits. Potency, µM (series often up to 46.2 µM), for inactives: at the highest dose activity change, negative = growth inhibition, hits mostly inhibitors. AID 686979, 2013; note: potency is the fitted concentration of half-maximal effect; nearly all actives have a fitted effect of over 55% in size
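Chicken DT40 Tdp1-/- cells complemented with human TDP1, 400 cells/well, exposed to compounds plus 20 nM camptothecin for at least 48 h at 37 C; viability read as ATP content by CellTiter-Glo luminescence.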
CtBP-E1A blk – qHTS Assay for Inhibitors of the CtBP/E1A Interaction; AlphaScreen GST-E1A/His-CtBP binding, 1536-well; hits give low values; activity change, % (test concentration not listed); 340,000 compounds, 0.49% hits; AID 651724, 2012; in the data active = activity change below about -65%; inconclusive = mostly about -30% to -63%
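AlphaScreen with 125 nM GST-E1A and 125 nM His-CtBP (5X stocks) in Tris pH 8.0, 300 mM NaCl, BSA, Tween 20, TCEP. Compounds preincubated 2 h at 37 deg C, then glutathione donor/nickel acceptor beads added for 1 h at 37 deg C in dark.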
Active calls of the source: *; ? = inconclusive; . = no result shown; [ ] = another dose, or the depositor's remark. Only some compounds are listed: those with a hit (about 18% of all), similar ones and a draw of the others. Unless noted, calls come from the whole dose curve; as a rule, active = well fitted curve in the direction sought with a large enough effect; inconclusive = small, poorly fitted or top-dose-only effect, or another doubt; inactive = no such curve, though single readings can be large; an effect the other way counts as inactive or inconclusive. % is set by controls: 0 for no effect and ±100 for the full control effect.

SMILES	DT40 TDP1 no CPT	TDP1 block	IL-1B inflam inh	Six1-Eya2 blk	DT40 TDP1 CPT	CtBP-E1A blk
CCC(CC)c1nnc(NC(=O)CS(=O)(=O)c2ccccc2)s1	?	9.2%	1.7	-4.3	-23.2%	1.2
Cc1ccc(Cl)cc1N1CCN(C(=O)Cn2cnc3onc(-c4ccc(F)cc4)c3c2=O)CC1	18.4µM*	1.1%	.	.	18.4µM*	.
CCOc1ccc2[nH]c(C(=O)N/N=C/c3ccccc3OC)cc2c1	7.31µM*	.	-7.9	0.0	5.8µM*	-17.7
Cc1ccc2sc(N(CCCN(C)C)C(=O)c3ccc(S(=O)(=O)N(C)C)cc3)nc2c1C	-14.4%	3.5%	-14.7	-4.5	-23.0%	-13.3
C[C@H](CO)N1C[C@H](C)[C@H](CN(C)Cc2ccncc2)Oc2cc(-c3ccccc3F)ccc2S1(=O)=O	23.1µM*	.	-28.7	-3.4	14.6µM*	6.2
O=C(COc1ccc([N+](=O)[O-])cc1)NCc1ccccc1	-8.5%	3.8%	-6.0	2.0	?	-10.1
O=C(OCc1ccc([N+](=O)[O-])cc1)c1cc(S(=O)(=O)N2CCCCC2)ccc1N1CCOCC1	7.31µM*	.	-14.6	-6.8	14.6µM*	-2.2
CCOC(=O)CCCCCC(=O)Nc1ccc2c(c1)C(=O)N([C@H](C)CO)C[C@H](C)[C@H](CN(C)C(=O)C1CCCCC1)OCCCC[C@@H](C)O2	20.6µM*	.	20.3	-4.1	?	0.0
O=C(/C(N=Nc1cccc(C(F)(F)F)c1)=C(/O)c1cccs1)C(F)(F)F	20.6µM*	11.8%	-62.3*	?	?	-13.5
COc1ccc(NCc2cc(=O)[nH]c3ccccc23)cc1	-20.4%	.	-24.3	9.9	-3.4%	0.0
COc1cc(/C=C/c2noc(-c3ccccc3O)n2)cc(OC)c1OC	?	-1.2%	13.9	2.5	1.9%	-8.3
O=C(/C=C/c1cccc([N+](=O)[O-])c1)Nc1ccc(Cl)cn1	2.59µM*	-7.1%	-8.0	-7.8	?	.
COc1ccc(C(=O)Nc2ccccc2-c2nc(-c3ccc(OC)cc3)no2)cc1	-9.1%	11.4%	.	.	-7.6%	.
CCOC(=O)C1CCCN(Cc2nc3ccc([N+](=O)[O-])cc3c(=O)n2-c2ccc(OC)cc2OC)C1 (centres undefined)	23.1µM*	2.5%	61.9	-6.5	16.4µM*	-0.6
CCc1nc(CNC(=O)C2CCC(=O)N(CCc3cccc(F)c3)C2)no1 (centres undefined)	0.9%	1.4%	3.0	5.8	-25.3%	-1.2
COc1ccc(C)cc1N=Nc1ccc(O)c2ncccc12	2.59µM*	10.5%	-9.5	-94.9*	3.26µM*	.
CCC(=O)Nc1ccc(S(=O)(=O)Nc2cccnc2)cc1	-8.6%	2.2%	17.3	9.1	-6.8%	11.6
COc1ccc(CCNC(=O)CCCCCN2C(=O)[C@@H]3Cc4ccccc4CN3C2=O)cc1OC	?	1.2%	24.2	3.5	20.6µM*	-0.9
Clc1cccc(-c2ccc3ncnc(NCc4cccnc4)c3c2)c1	.	1.5%	.	.	.	.
COc1ccc(NC(=O)c2cc3ccccc3cc2O)cc1	?	.	-98.9*	4.4	?	3.2
CCn1cc(C(c2ccccc2)C(C(C)=O)[N+](=O)[O-])c2ccccc21 (centres undefined)	?	4.1%	-16.7	-20.8	?	-14.6
CC(C)(C)[C@H]1COC(=O)[C@@H](Cc2ccc(F)cc2)C/C=C\C[C@@H](CC(=O)N[C@@H](CO)Cc2ccccc2)C(=O)N1	18.4µM*	1.8%	-24.8	-8.9	?	.
O=c1c2c(-c3ccc([N+](=O)[O-])cc3)csc2nc2n1CCCCC2	?	4.8%	-6.3	0.6	-26.2%	-11.3
Cc1cc(C)c2nc(C)cc(N/N=C/c3ccc(O)cc3)c2c1	3.26µM*	.	-98.3*	?	3.26µM*	-86.0*
O=S(=O)(Nc1ccc(Cl)cc1)c1cccc(S(=O)(=O)c2ccc(Cl)c(Cl)c2)c1	?	1.9%	.	.	?	.
SMILES	DT40 TDP1 no CPT	TDP1 block	IL-1B inflam inh	Six1-Eya2 blk	DT40 TDP1 CPT	CtBP-E1A blk
NC(c1ccccc1)c1csc(Nc2ccc(C(=O)NCCO)cc2)n1 (centres undefined)	?	.	18.3	-7.0	?	-20.6
O=C(C=Cc1ccco1)c1ccco1	-25.3%	.	?	-6.0	-16.0%	-4.4
CCOCCCNC(=O)/C(C#N)=C/c1ccc(-c2ccc(S(=O)(=O)N3CCOCC3)cc2)o1	8.2µM*	2.7%	4.8	0.7	11.6µM*	1.0
Cc1cccc(C(=O)N[C@H](C(=O)Nc2nc3ccccc3[nH]2)C(C)C)c1	3.66µM*	0.0%	90.6	6.1	3.26µM*	9.0
CCCc1nc2ccc(C)cn2c1Cc1cccc(Cl)c1	16.4µM*	.	2.1	-12.6	?	-4.7
COc1cccc(/C=N/Nc2nc(-c3cccnc3)nc3ccccc23)c1	16.4µM*	.	28.1	-11.4	16.4µM*	-18.2
Cc1ccc(NC(=O)Nc2ccccc2)nc1	-7.3%	.	-25.2	3.4	9.3%	.
CC1CCC(NC(=O)COC(=O)c2n[nH]c(=O)c3ccccc23)CC1 (centres undefined)	0.9%	.	15.3	1.5	-19.4%	4.3
CCCCN(C(=O)C1CCCO1)c1c(N)n(CC(C)C)c(=O)[nH]c1=O (centres undefined)	13.0%	-6.2%	21.5	4.0	18.2%	4.1
Cc1noc(C)c1COc1ccc(CC(=O)NC2CCCCCC2)cc1	?	2.3%	-19.1	15.0	-29.5%	-13.6
COc1ccc(COC(=O)C2=C(C)NC(=O)NC2c2ccc(OC)cc2)cc1 (centres undefined)	?	.	0.0	-2.9	?	9.4
CCOc1cc(CNc2ccc(N3CCOCC3)cc2)cc(Br)c1OCC	16.4µM*	10.5%	?	-26.9	?	-66.8*
CCc1ccc(NC(=S)/N=C(\N)Nc2nc(C)c3cc(CC)ccc3n2)cc1	?	0.0%	-63.9*	-23.2	?	-27.3
CCN(CC)c1cc(C)c2cc(NC(=O)/C=C/c3ccccc3OC(C)C)ccc2n1	23.1µM*	0.0%	.	.	?	.

Source: PubChem
